# Results as given in ChEMBL document CHEMBL4513216, “Probing the Open Global Health Chemical Diversity Library for Multistage-Active Starting Points for Next-Generation Antimalarials” (ACS Infect Dis, 2020).
# Among all 65,000 compounds or so, about 2,100 (3.2%) showed an effect of 50% or more. The median lay at about -52%. This is one part of a sample in which strong results are shown more often than they occur.
# System: Plasmodium falciparum
# Experiment: Screen against P. falciparum Asexual Blood Stage (ABS), at 5uM
# Format: functional, Dd2
# Details: tested at 5 uM
row,Structure (SMILES),INHIBITION [%]
1,COc1ccccc1C1(CNc2ccc(C(=O)N(C)C)cn2)CC1,-70.8
2,CCC(CC)C(=O)NCc1cn2cc(Br)ccc2n1,1.4
3,O=C(N1CCCCC1)N1CCN(CC(O)c2ccccc2)CC1 (stereo not given),-4.34
4,CC(C)c1cc(C(=O)N2CCOC3(CCCC3)C2)no1,-111
5,c1cnn(CC2CN(Cc3csc(C4CCCCC4)n3)CCO2)c1 (stereo not given),-70
6,c1cc(CNCc2cccc3c2OCCCO3)cc(Cn2cncn2)c1,48.9
7,CN1CCN(C[C@@H]2OC[C@H]3CN(Cc4cccc(F)c4)CC[C@H]32)CC1,19.2
8,O=C(NC1CC1)c1nc(Cn2c(C(F)F)nc3ccccc32)no1,-138
9,Cc1cc(C(=O)N(CCN(C)C)Cc2ccc(Cl)cc2)no1,53.4
10,Cc1ccccc1C(=O)N1C[C@@H]2CCN(c3cccnc3)C[C@@H]2C1,-45.5
11,Cc1ccc(C(CNCc2cnn(C(C)C)c2)N2CCOCC2)s1 (stereo not given),35.9
12,Cc1ccc(-n2ncc3c2CCCC3N)cc1C (stereo not given),7.06
13,c1nc2n(c1CN1CCCC1)CCN(C1CCOCC1)CC2,-7.43
14,Cc1ccc(CNCc2ccc(N3CCC(CO)CC3)nc2)c(C)c1,-47.4
15,Cc1noc(Cl)c1CCC(=O)N1CCN(c2ccccc2)CC1,53
16,COc1nc2ccn(CCc3scnc3C)c(=O)c2cc1C#N,-31.6
17,COC(=O)COc1cc(NCc2c(C)noc2C)c(Cl)cc1C,-49.6
18,Cc1nn(C)c(C)c1NC(=O)c1cccc(CN2CC[C@H](O)C2)c1,-133
19,N[C@H]1CN(C(=O)c2cnc3cc(Cl)ccc3c2O)C[C@@H]1C1CC1,-22.9
20,CCN(CC)c1ccc(NS(=O)(=O)c2cccnc2)cn1,59.3
21,COc1c(CNCc2ccnc(N3CCCCC3)c2)c(C)nn1C,-15.8
22,Nc1cc(N2CCOCC(Cc3ccc4[nH]ccc4c3)C2)ncn1 (stereo not given),-6.79
23,COCCN(CC1CC1)c1nc(CCN)nc2ccccc12,12.1
24,Cn1cc(CN2CCc3nc(-c4ccccn4)nc(O)c3C2)cn1,-3.83
25,Cc1cccc(-n2ncc3c2CCCC3NCC(C)(C)CO)c1C (stereo not given),-58.1
26,O=S(=O)(c1ccccc1)N1CCC2(CCCN2Cc2cccc(Cl)c2)C1 (stereo not given),18.8
27,Cc1[nH]ncc1C(=O)N1CCCN(Cc2nccn2C(C)C)CC1,11.1
28,COc1cc(CNCCn2cc(C)cn2)cc2c1OCCO2,58.2
29,Cc1ccc(C(=O)O)c(N2Cc3cnc(C(C)(C)C)nc3C2)n1,-21.3
30,Cc1ccc([C@]2(O)CC[C@H]3CN(Cc4ccc(Cl)cc4Cl)C[C@H]32)nc1,66.6
